In the OligoGym collection:

target: TXNDC17; test: pooled miR-30 sensor sort-seq; sequence = guide strand; details: shRNA
Note: reference of the scale not given here.

Row | Sequence | sensor-assay potency score (higher = more potent)
1 | TAGATGAACACACATCCTTCAC | -0.655
2 | AGTAGATGAACACACATCCTTC | -1.77
3 | TTACTTTCAAGTTTTTTCTGAA | 0.123
4 | TTTCTGAAGTCATTATTTGGAT | -0.595
5 | TTTTCTGAAGTCATTATTTGGA | -0.354
6 | ATTGATACTAGAACAAATCAGG | -0.62
7 | TTAAGTAGTGTAGGCACTGCTG | -0.868
8 | AAGACACTCAGATTCTACCAGT | -0.12
9 | TTTTTCTGAAGTCATTATTTGG | -1.37
10 | TAAGTAGTGTAGGCACTGCTGT | -0.733
11 | TTCTGAAGTCATTATTTGGATC | -0.868

target: TXNDC2; test: as above; details: shRNA

Row | Sequence | sensor-assay potency score (higher = more potent)
12 | TTCTTCTTCAGGCTTTAGGATG | -1.62
13 | TTTTATAAAACTGAAAGGTTGG | -0.0568
14 | TCTTCTGAGGACTTGGGGCTGT | -0.284
15 | TCTTCTAGGGACTTGGGGCTGT | -0.62
16 | AAGAATGGTCTGATGGTCCTGC | 0.56
17 | TTCCAAGAACTCTAGGGCCAGG | -1.16
18 | TTTCCAAGAACTCTAGGGCCAG | -0.912
19 | TTTTTTATAAAACTGAAAGGTT | -0.527
20 | TTGGGGATGTCAATCTCCTTGG | -0.981
21 | TTTTTCTGAGGACTTGGGGAGG | -1.18
22 | TAGGATGTCACCCTCCTTGGAT | -0.739
23 | TTCTTCTGAGGACTTGGGGAGG | -1.18

target: UBA1; test: as above; details: shRNA

Row | Sequence | sensor-assay potency score (higher = more potent)
24 | TTTAACTTCGTGACATCCCAGG | -0.746
25 | TTAGGTACTTTGACCTGACTGA | -0.00997
26 | TTCCGGTAGTAGACACAGCGGC | -0.978
27 | TTCTCTTGCAGGTCTGAGCCAA | -0.695
28 | TATAGTACTGGTGACGTGGTGC | 0.491
29 | TTCTTGAGCAGCTCACAGCCAA | -0.992
30 | TACTTTGACCTGACTGACGATG | -0.507
31 | ATTCTTGTAGGAGTCAAGCTGT | 0.0651
32 | TTCTTAGGTACTTTGACCTGAC | 0.097
33 | TTGGTGAGCACCACCACCTGGA | 0.0519
34 | TATGTCTGCTTCACTGCCGTTC | -0.544
35 | TTGACATCAAAGGTGAGCGGGT | -0.267

target: UBA3; test: as above; details: shRNA

Row | Sequence | sensor-assay potency score (higher = more potent)
36 | TAGAACTTTACATGTATCTAAC | -0.95
37 | TTGCAGAGAAGCACTATTGGTT | -0.184
38 | TTGGATCTAAGACACCATCTTC | 0.0215
39 | TTGAATAGTACAGTCTGTGGGG | 0.37
